According to PMC5540273 (PLoS ONE, 2017):

system: ZAK; settings: concentration: 1 μM, replicates: in singlicate; n = 1
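Further: KINOMEscan kinase panel screen.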

Row | SMILES | %Inh [%]
1 | COc1ccccc1CNC(=O)c1cc(C(=O)c2ccccc2C)c[nH]1 [GSK364507] | 24
2 | COc1cc2ncnc(Nc3ccc4nc(-c5ccccc5)[nH]c4c3)c2cc1OC.Cl [GW282450] | 0
3 | NC(=O)c1nnc2ccccc2c1N | 0
4 | CN1C(=O)C(Nc2ccc(Cl)c(C(=O)O)c2)=C(c2ccc(Cl)cc2)C1=O [SB-404290] | 0
5 | Cc1cccc(-c2cc(Nc3ccncc3)c3ccccc3n2)n1 [GSK223675] | 82
6 | Cc1ccc(NC(=O)Nc2cc(C(C)(C)C)nn2-c2ccccc2)cc1 [GSK1014915] | 26
7 | Cn1ccc2ncnc(Oc3ccc(Nc4nc5ccccc5[nH]4)cc3)c21 | 0
8 | CCn1c(-c2cccnc2O)nc2cnccc21 [SB-736715] | 0
9 | COc1ccc(C2=C(Nc3cccc(C(=O)O)c3)C(=O)NC2=O)cc1 [SB-390765] | 13
10 | Fc1cc(Cl)ccc1Nc1ccnc2cc(I)ccc12 [GW551191] | 20
11 | CS(=O)(=O)c1ccc(-c2c(-c3ncn[nH]3)sc(N3CCOCC3)c2C#N)cc1 | 0
12 | Cn1ccc2ncnc(Oc3ccc(NC(=O)Nc4ccccc4)cc3)c21 | 0
13 | Cc1cccc(-c2nc(Nc3ccc4[nH]ncc4c3)c3ccccc3n2)n1 [GW857175] | 0
14 | CC1=C(C(=O)Nc2cc3cn[nH]c3cc2F)C(c2ccc(C(F)(F)F)cc2)CC(=O)N1 (stereo not drawn) [GSK429286] | 9
15 | Cc1cccc(-c2nc(C)cc(Nc3ccncc3)n2)n1 [GSK257997] | 0
